FAS-TE inh: blocks the thioesterase domain of human fatty acid synthase. inhibition, % at 15 µM. 0.67% of 360,000 active. recombinant FAS-TE, OMFH fluorogenic substrate, fluorescence endpoint. P49327. AID 602261;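 active = compounds whose normalised, plate-corrected inhibition of enzyme fluorescence in the single-dose primary screen is 50% or more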;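 note: 0% = DMSO with enzyme and 100% = substrate without enzyme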
APOBEC3A inh: human APOBEC3A DNA deaminase inhibition; P31941; recombinant A3A, FAM/TAMRA ssDNA deamination fluorescence; inhibition, % at 20 µM; 0.41% of 330,000 active;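 active = at least 40% inhibition at 20 µM here, with at most 30% in a related deaminase screen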;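 note: plate controls were A3A with DMSO for no effect and wells lacking A3A enzyme for full effect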
APOBEC3G inh: APOBEC3G (human) deaminase inhibition; Q9HC16; recombinant A3G, ssDNA deamination FAM/TAMRA fluorescence; inhibition, % at 20 µM; 0.28% of 330,000 active; AID 493012;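 active = inhibition of at least 40% at 20 µM, with no more than 30% in the related APOBEC3A deaminase screen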;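 note: plate controls were DMSO wells with A3G for no effect and wells lacking A3G enzyme for full effect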
GC-A act: GC-A (human) enzyme activation | 0.14% of 370,000 active | P16066 | HEK293 GC-A cells, cGMP TR-FRET, EC30 ANP; 0% at EC30 ANP, 100% saturating ANP | activation, % at 10 µM | AID 1671463; in the data active = activation above about 40%
NPR2 activator: GC-B (human) receptor activation; P20594; HEK293-GC-B cells, CNP EC30, cGMP TR-FRET; 0% at EC30 CNP, 100% saturating CNP; activation, % at 10 µM; 0.11% of 370,000 active;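 active = activation at 10 µM reaching about 35% in either raw or pattern-adjusted values, limit read from the data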
A3G conf: confirmation of human APOBEC3G DNA deaminase inhibitors; shares compounds with APOBEC3G inh; recombinant A3G ssDNA deaminase, UDG/FAM-TAMRA fluorescence; inhibition, % at 20 µM; 72% of 890 active; AID 493152;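 active = inhibition reaching a set limit in any replicate at 20 µM, the limit being 80% of the first screen's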
UDG A3G counter: inhibits E. coli UDG, flagging false APOBEC3G inhibitors; inhibition, % at 20 µM; UDG counterscreen, FAM/TAMRA oligo fluorescence; shares compounds with APOBEC3G inh; 710 tested, under 10 active;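 active = compounds giving 40% or more inhibition at 20 µM in any one of the three replicates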;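 note: plate controls were DMSO wells with UDG and oligo for no effect and DMSO wells lacking both for full effect; inhibitors lower the FAM signal released by uracil excision and alkaline cleavage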
Numbers without * were called inactive; / = not tested or not shown. Hits are enriched below; roughly 1.4% of the tested compounds scored in any of these assays.

SMILES | FAS-TE inh | APOBEC3A inh | APOBEC3G inh | GC-A act | NPR2 activator | A3G conf | UDG A3G counter
CCOC1=C2[C@@H](CN(S(=O)(=O)c3ccccc3)[C@H]2c2ccccc2)[C@H]2C(=O)N(c3ccccc3)C(=O)[C@H]2C1 | 22.5 | / | / | -2.6 | -2.6 | / | /
COc1cc(Cl)nn(-c2ccccc2)c1=O | -11.2 | 2.8 | 0.2 | -0.9 | -1.1 | / | /
O=C(OCn1nnc2ccccc2c1=O)c1ccc(O)cc1 | 2.2 | -4.3 | -5.3 | -2.1 | 2.5 | / | /
O=C(CNC(c1ccccc1)c1ccccc1)Nc1ccccc1Br | 31.4 | -3.6 | 50.3* | -12.4 | -2.1 | -6.4 | 0.5
CN(C)CC1CCC/C(=C\c2ccc(OC(=O)/C=C/c3ccccc3)cc2)C1=O (stereo not drawn) | 10.8 | / | / | 4.8 | -0.7 | / | /
COC(=O)[C@]12C[C@H](CC(=O)NCCC(C)C)C(=O)N(Cc3cccc4ccccc34)C1=C[C@H](C(C)C)O[C@@H]2C1CC1 | / | / | / | -8.9 | -0.5 | / | /
S=c1[nH]nc(-c2ccco2)n1/N=C/c1c(Cl)cccc1Cl | 6.7 | -6.1 | 43.2* | 2.1 | 0.2 | 71.2* | 5.5
C[C@@H]1CN([C@H](C)CO)C(=O)c2cccc(NC(=O)Nc3ccc(F)cc3)c2O[C@H]1CN(C)C(=O)Nc1ccc(C(F)(F)F)cc1 | 37.0 | -3.4 | -4.4 | -3.4 | -4.3 | / | /
COc1ccccc1/C=C/C=N/NC(=O)c1cc(-c2ccco2)[nH]n1 | 2.3 | 25.5 | 63.6* | 26.6 | 6.9 | 21.4* | -2.5
COc1ccc(C(=O)CSc2nnc(-c3cccnc3)n2-c2ccc(C)cc2)cc1 | / | / | / | 5.4 | -1.7 | / | /
COCCCN(CCCN)Cc1ccco1 | -7.5 | -1.5 | 71.1* | 0.7 | 2.9 | 19.9 | 4.2
CCOc1ccc(N)c(SSc2cc(OCC)ccc2N)c1 | -9.9 | -3.0 | 72.1* | 4.8 | 4.2 | 96.1* | 8.4
O=C(CCS(=O)(=O)c1ccc(F)cc1)Nc1nc(-c2ccncc2)cs1 | -5.1 | 4.1 | 61.1* | 2.6 | 2.9 | 52.6* | /
COc1ccc2ccccc2c1-c1c(C(=O)c2ccc(Br)cc2)[nH]c(N)c1C(=O)NC1CCCCC1 | / | / | / | -7.2 | -5.9 | / | /
C[C@H](CO)N1C[C@H](C)[C@H](CN(C)Cc2ccc(-c3ccccc3)cc2)Oc2ccc(NS(=O)(=O)c3ccccc3)cc2CC1=O | 27.3 | 7.7 | 0.8 | / | / | / | /
Cc1c(Cc2ccc3c(c2)OCO3)sc(NC(=O)C2CC2)c1C(N)=O | 3.9 | 0.3 | 48.4* | 14.1 | 17.0 | 30.6 | /
CC(=O)c1sc2nc(-c3cccs3)ccc2c1N | 1.9 | 6.5 | 44.5* | -1.3 | -2.1 | 30.6* | -2.0
S=C(Nc1cccc(Cl)c1)OCCN1CCCC12CCC(c1ccccc1)CC2 (stereo not drawn) | / | / | / | -0.8 | -3.3 | / | /
COC(=O)c1ccc(CSc2n[nH]c(=S)s2)o1 | -5.8 | 0.3 | 49.9* | 4.0 | 1.7 | 59.2* | 2.6
N#C/C(=C\c1ccc(-c2cccc([N+](=O)[O-])c2)o1)C(=O)N1CCOCC1 | 7.6 | -2.8 | -6.0 | 17.6 | 27.1 | / | /
O=C(Nc1cccc(C(F)(F)F)c1)OCCCN1CCC2(CCC(c3ccccc3)CC2)C1=O (stereo not drawn) | / | / | / | -0.7 | 3.3 | / | /
CCC1(c2ccccc2)NC(=O)N(CC(=O)Nc2ccccc2N2CCCC2)C1=O (stereo not drawn) | -3.7 | -5.7 | -11.7 | 2.6 | 3.7 | / | /
C[C@H]1Cn2nncc2Cn2c3ccccc3c(=O)n21 | / | / | / | 1.8 | 1.6 | / | /
Cc1cccn2c(=O)c3cc(C(=O)NCc4ccco4)c(=N)n(CCOCCO)c3nc12 | -6.5 | 26.8 | 58.5* | / | / | 29.2 | /
COC(=O)/C=C1\SC(N2CCOCC2)=C(c2ccc(OC)cc2)C1=O | -5.0 | 4.2 | 55.3* | 1.0 | 5.4 | 20.1* | -2.8
SMILES | FAS-TE inh | APOBEC3A inh | APOBEC3G inh | GC-A act | NPR2 activator | A3G conf | UDG A3G counter
Fc1cccc(-c2n[nH]c(=S)n2-c2ccccc2)c1 | -7.6 | -3.8 | 40.6* | 13.8 | 6.1 | 85.8* | -2.5
C[C@@H]1COc2cc(NCCO)ccc2S(=O)(=O)N1 | / | / | / | -2.6 | 2.3 | / | /
O=C(Nc1nc(-c2nc3ccccc3s2)cs1)C1CC1 | 12.9 | 0.1 | 42.5* | 7.2 | 1.3 | -0.7 | /
S=c1[nH]nc(-c2ccco2)n1/N=C/c1ccc(Cl)c(Cl)c1 | 21.9 | -5.3 | 44.0* | 1.2 | -5.2 | -0.6 | -2.3
NS(=O)(=O)c1cccc(NC(=O)CCSc2ccccc2Cl)c1 | 2.5 | 1.1 | -0.2 | 0.9 | -1.1 | / | /
Cc1ccc(OCCC(=O)Nc2ccc(F)c(Cl)c2)cc1 | 32.2 | -0.9 | -4.5 | -1.0 | 2.0 | / | /
Cc1noc(C)c1NC(=O)N(C)C[C@H]1Oc2c(NC(=O)Nc3ccc(C(F)(F)F)cc3)cccc2C(=O)N([C@H](C)CO)C[C@@H]1C | 23.2 | -0.7 | -3.9 | 3.0 | 1.7 | / | /
COc1cc(C(=O)N2C(=O)CCC2=O)cc(OC)c1OC | -4.2 | -0.3 | 57.2* | -2.0 | -2.7 | 5.1 | -1.2
O=S(=O)(c1ccc(Oc2ncnc3scc(-c4ccccc4)c23)cc1)N1CCOCC1 | 35.6 | -3.0 | -5.0 | -3.7 | -2.8 | / | /
CC[C@@]12C(=O)N(c3cccc(Cl)c3)C(=O)N1[C@H](c1cccc(C)c1)[C@@H]1C(=O)N(Cc3ccccc3)C(=O)[C@@H]12 | 16.8 | -0.1 | -4.4 | -18.8 | -22.0 | / | /
CCN1CCN(c2nc(-c3ccccc3Cl)nc3ccccc23)CC1 | -3.3 | -4.9 | 43.9* | -4.3 | 3.3 | -1.3 | -3.9
CC(=O)Nc1cc(OC(C)=O)c2nonc2c1OC(C)=O | -8.0 | 1.8 | 75.6* | -5.1 | 3.5 | 69.8* | /
C=CCn1c(-c2cc(OC)cc(OC)c2)n[nH]c1=S | -4.9 | -3.1 | 43.2* | 0.0 | -2.7 | 81.7* | -1.8
Cc1ccc(C)c(Cn2cnc3c(cnn3C(C)(C)C)c2=O)c1 | 13.3 | 1.1 | 57.9* | 10.6 | 5.2 | 0.3 | /
Cc1ccc(/C=N/n2c(-c3ccco3)n[nH]c2=S)cc1 | -4.6 | -4.5 | 40.5* | 2.5 | 2.6 | 65.5* | -1.2
S=c1[nH]nc(-c2ccncc2)n1/N=C/c1ccccc1 | -9.8 | -3.0 | 55.1* | 0.1 | 0.5 | 70.8* | 0.5
O=C1C=CC(=O)C(C2=C3C(=O)N(CCc4ccccc4)CC(=O)N3CCC2)=C1 | / | 3.3 | 89.7* | -27.4 | -0.3 | 93.2* | 2.7
CN(Cc1cccc(F)c1)C(=O)c1cc(S(=O)(=O)N2CCOCC2)ccc1N1CCCC1 | 2.6 | 0.5 | -2.9 | -1.2 | -0.1 | / | /
Cc1cc2c(nc1C)CCCN2S(=O)(=O)c1c(C)noc1C | / | / | / | 3.1 | 3.4 | / | /
Cc1cc(-c2ccco2)c(C#N)c2nc3ccccc3n12 | -24.4 | 19.9 | 53.1* | 27.1 | -0.5 | 47.3* | /
CN1/C(=C/c2cccc[n+]2CCO)Sc2ccccc21 | -6.3 | 93.4 | 40.6 | -2.6 | 2.4 | / | /
CCc1ccc(CN2CCC(C(=O)Nc3ccc(Oc4ccccc4)nc3)CC2)o1 | -5.1 | 0.5 | 41.4* | 3.2 | -1.5 | 0.2 | /
S=c1[nH]nc(-c2ccco2)n1/N=C/c1ccccn1 | / | -0.9 | 59.3* | / | / | 83.0* | 1.0
Cc1ccc(/C=N/n2c(-c3ccncc3)n[nH]c2=S)s1 | -6.4 | -6.0 | 49.4* | -3.0 | -5.2 | 82.4* | -3.9

Screening results deposited in PubChem BioAssay by Sanford-Burnham Center for Chemical Genomics.
